Compound activity: PubChem, several laboratories
NALP1 yeast inh: inhibitors of NALP1 inflammasome in yeast. S. cerevisiae NALP1/ASC/caspase-1 growth, X-gal OD620, 72 h. inhibition, % at 10 µM. 280,000 compounds, 0.61% hits. AID 2071; in the data active = inhibition mostly above about 24%, no sharp cut-off; inactive = mostly below about 32%
A3A deaminase: inhibitors of human APOBEC3A DNA deaminase; P31941; recombinant A3A, FAM/TAMRA ssDNA deamination fluorescence; 330,000 compounds, 0.41% hits; inhibition, % at 20 µM;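 active = at least 40% inhibition at 20 µM here, with at most 30% in a related deaminase screen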
Target sequence (P31941 whole entry, looked up): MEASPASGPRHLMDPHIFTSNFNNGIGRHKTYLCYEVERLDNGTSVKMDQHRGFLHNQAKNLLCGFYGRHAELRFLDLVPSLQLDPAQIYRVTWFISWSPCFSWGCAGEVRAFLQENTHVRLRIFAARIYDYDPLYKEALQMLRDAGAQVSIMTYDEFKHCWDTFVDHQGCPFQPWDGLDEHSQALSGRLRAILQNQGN
APOBEC3G inh: APOBEC3G (human) deaminase inhibition; recombinant A3G, ssDNA deamination FAM/TAMRA fluorescence; inhibition, % at 20 µM; 330,000 compounds, 0.28% hits;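 active = inhibition of at least 40% at 20 µM, with no more than 30% in the related APOBEC3A deaminase screen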
CTSL1 counter: counter-screen for PFM18AAP inhibitors: inhibitors of F. hepatica cathepsin L1; recombinant F. hepatica cathepsin L1, Z-Leu-Arg-MCA fluorescence; inhibition, % at 5.96 µM; 300,000 compounds, 0.49% hits; AID 1906;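 active = inhibition above the mean of all tested compounds plus 3 SD, set per screening campaign, cut at about 17% in these data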
HGIII-sPLA2 inh: Inhibits HGIII-sPLA2 liposome hydrolysis, primary screen. AID 743126. 370,000 compounds, 0.56% hits. QFRET BODIPY PC-A2 liposome hydrolysis, fluorescence. inhibition, % at 12.2 µM. Q9NZ20;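 active = inhibition above mean plus 3 SD of compounds lying within the high and low control bounds, cut at about 19% in these data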
Of the large screens only hits and unclear results are named; the others gave an inactive call. Compounds with a hit are over-represented: about 2% of the library has one in this group of screens.

CSCCCNc1nc(C)nc2c1nnn2Cc1ccccc1	none (no result: NALP1 yeast inh, A3A deaminase, APOBEC3G inh, CTSL1 counter)
CC1CCC2(CC1)CCC2NCc1ccc(Br)cc1 (stereo not given)	none (no result: NALP1 yeast inh, A3A deaminase, APOBEC3G inh, CTSL1 counter)
CCCCCCC(=O)N(O)C1CC(=O)N(Cc2ccccc2)C1=O (stereo not given)	NALP1 yeast inh 47
O=C(CNC(=O)c1ccccc1F)OC(C(=O)Nc1cc(C(F)(F)F)ccc1Cl)c1ccccc1 (stereo not given)	NALP1 yeast inh 41, CTSL1 counter 25
CC(C)[C@H](NC(=O)OCc1ccccc1)C(=O)NC(C=O)Cc1ccccc1 (stereo not given in full)	CTSL1 counter 113 (no result: NALP1 yeast inh, HGIII-sPLA2 inh)
Cn1nc(C(F)(F)F)c(-c2ccc(Br)cc2)c1NC(=O)c1ccco1	CTSL1 counter 29 (no result: NALP1 yeast inh)
Clc1nssc1=Nc1nncs1	APOBEC3G inh 71.3 (no result: NALP1 yeast inh, CTSL1 counter)
Cc1ccccc1N=C(NOCc1ccc(Cl)cc1Cl)c1nonc1N	NALP1 yeast inh 40
COc1ccc(/C=C2\CC3(OC(=O)c4ccc(F)cc4)CCCN2C3)cc1 (stereo not given)	none (no result: NALP1 yeast inh, A3A deaminase, APOBEC3G inh, CTSL1 counter)
O=C(Nc1nnc(-c2ccccc2Cl)s1)C1CCN(S(=O)(=O)c2ccc(Cl)cc2)CC1	none
COc1cc(C(=O)c2nccc3cc(OC)c(OC)cc23)c([N+](=O)[O-])cc1OC	CTSL1 counter 42
O=C(CCNC(=O)c1ccccc1Cl)Nc1ccc2c(c1)OCO2	none
Cc1cccc(Cn2cc(COC(=O)NCC(C)C)nn2)c1	none (no result: NALP1 yeast inh, A3A deaminase, APOBEC3G inh, CTSL1 counter)
C[C@H]1[C@@H](OC(=O)Nc2ccccc2Cl)CC[C@@]23CCCN2C(=O)CCC[C@@H]13	none (no result: NALP1 yeast inh, A3A deaminase, APOBEC3G inh, CTSL1 counter)
Cc1ccccc1NC(=S)NNC(=O)c1ccoc1C	none
COc1ccc(C2(CNC(=O)Cc3ccc(OC)c(OC)c3)CCOCC2)cc1	NALP1 yeast inh 25
Cc1ccc2nc(N(CCN(C)C)C(=O)c3cc(Cl)sc3Cl)sc2c1	none
OC(CNCCc1ccc(C(F)(F)F)cc1)COc1ccc2ccccc2c1 (stereo not given)	NALP1 yeast inh 96.0
Cc1cc(Nc2ccc(Cl)cc2)nc(NCc2ccccc2)n1	NALP1 yeast inh 76
COc1ccc(S(=O)(=O)NCC2CCCN(Cc3cccnc3)C2)cc1 (stereo not given)	NALP1 yeast inh 32
C[C@@H]1CN([C@@H](C)CO)C(=O)CCCn2nncc2CO[C@H]1CN(C)C(=O)Nc1ccccc1C(F)(F)F	none (no result: NALP1 yeast inh, A3A deaminase, APOBEC3G inh, CTSL1 counter)
CCC(c1nnnn1C(C)(C)C)N(Cc1cccs1)Cc1cc2cc(C)c(C)cc2n2nnnc12 (stereo not given)	CTSL1 counter 19 (no result: NALP1 yeast inh, HGIII-sPLA2 inh)
COC(=O)C(=O)/C=C(\O)c1ccc(C)cc1	HGIII-sPLA2 inh 27.0
O=c1ccc2cc3c([nH]c4ccc(Br)cc43)oc-2c1O	HGIII-sPLA2 inh 42.7
Oc1c(Br)cc(Br)cc1CNc1cccc2cccnc12	CTSL1 counter 29
CCc1nc2ccccc2n1CC1CC1(Cl)Cl (stereo not given)	NALP1 yeast inh 37.2
COc1cccc(OCC(O)CN2CCN(c3ccc(F)cc3)CC2)c1 (stereo not given)	none
COc1ccc(CN(CCN2CCOCC2)C(=O)c2cc(F)ccc2F)cc1OC	none (no result: NALP1 yeast inh, A3A deaminase, APOBEC3G inh, CTSL1 counter)
O=c1c2cnn(-c3ccccc3)c2ncn1CCc1ccccc1	none
N#Cc1nc(N2CCOCC2)nc(N2CCOCC2)n1	CTSL1 counter 48
Cc1oc2c(c1C(=O)NCc1cccnc1)C(=O)c1ccccc1C2=O	CTSL1 counter 31 (no result: HGIII-sPLA2 inh)
COc1ccc(-c2[nH]ncc2-c2ccc(Cl)cc2)c(O)c1	CTSL1 counter 17
O=C(O)COc1ccccc1/C=N/NC(=O)Cc1ccccc1	none
O=C(NCc1ccccc1)C1(C(F)(F)F)C/C(=C/CCO)CCCO1 (stereo not given)	none (no result: NALP1 yeast inh)
COc1ccc(-c2cc(-c3nnc(SCC(=O)Nc4nccs4)n3N)[nH]n2)cc1	none (no result: NALP1 yeast inh, A3A deaminase, APOBEC3G inh, CTSL1 counter)
CC(=O)N1c2ccccc2[C@@H](C)[C@@H]1C	none (no result: NALP1 yeast inh, CTSL1 counter)
Clc1ccc([C@H]2OC[C@@]3(CNCc4ccccc4)CS[C@H](c4ccc(Cl)cc4)N23)cc1	none (no result: NALP1 yeast inh, A3A deaminase, APOBEC3G inh, CTSL1 counter)
Cn1c(-c2ccc(C=O)s2)nc2c3ccccc3c3ccccc3c21	NALP1 yeast inh 32
OC(COc1ccc2ccccc2c1)CN1CCN(c2ccc(F)cc2)CC1 (stereo not given)	NALP1 yeast inh 44.1
C=CCOC(=O)C1=C(C)Nc2[nH]c(=O)[nH]c(=O)c2C1c1ccccc1 (stereo not given)	NALP1 yeast inh 29
O=C(COC(=O)c1ccncc1)Nc1cccc2ccccc12	none (no result: NALP1 yeast inh, CTSL1 counter)
CN(Cc1ccccc1)C(=O)c1ccc(Nc2nc(C(N)Cc3ccccc3)cs2)nc1 (stereo not given)	none (no result: NALP1 yeast inh, A3A deaminase, APOBEC3G inh, CTSL1 counter)
